The record followed here is PubChem BioAssay (Tox21).

Values joined by “and” are separate entries in the source; they are usually repeats but may differ in a detail not shown here. Identical values can stand only once. Records with an inconclusive call do not appear. A structure can be active in one record and inactive in another. Active and inactive are the calls of the source. Unless noted, the call rests on the fitted dose curve; in most records, active means well fitted curve in the direction sought with a large enough effect in the repeat runs; inconclusive means weak or mixed curves; inactive means no such curve, though single readings can be large; an effect the other way counts as inactive or inconclusive.

Assay [1] has as its target Progesterone receptor (Homo sapiens) (UniProt P06401). In words: qHTS assay to identify small molecule agonists of the progesterone receptor (PR) signaling pathway (AID 1346784; calls by dose curve; further: nearly all actives have a fitted effect of over 30% in size). The method in brief:
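PR-UAS-bla HEK 293T cells (beta-lactamase reporter under UAS) in 2% charcoal-stripped FBS, dosed with 23 nL compound after 6 hr, incubated 16hr at 37C. LiveBLAzer B/G FRET substrate added, fluorescence read after 2 hours.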
Background: In qHTS, concentration-response curves come from the screen itself.

Assay [2] has the same target. In words: qHTS assay to identify small molecule antagonists of the progesterone receptor (PR) signaling pathway (AID 1346795; active means well fitted inhibition curve with a large enough effect in the signal ratio in the repeat runs, not every such curve was filed as active; the % refers to the signal ratio). The method in brief:
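PR-UAS-bla HEK293T cells with beta-lactamase reporter under UAS control, in 2% charcoal-stripped FBS, treated with compounds plus 1 nM promegestone (R5020, final) for 16 hr at 37C. Read-out: FRET beta-lactamase substrate fluorescence after 2 hr at room temperature.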

A short description of assay [3]: qHTS assay to identify small molecule antagonists of the progesterone receptor (PR) signaling pathway - cell viability counter screen (AID 1346798). Further: nearly all actives have a fitted effect of over 50% in size. Further: potency means the concentration at half of the fitted maximal effect. An outline of the steps: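 PR-UAS-bla HEK293T cells, 3,000/well in 2% charcoal-stripped FBS medium, dosed with compounds plus R5020 agonist and incubated 16 h at 37C. Viability then measured in the same wells by CellTiter-Glo luminescence after 30 min at RT.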

Assay [4] is described as follows: qHTS assay to identify small molecule agonists of the progesterone receptor (PR) signaling pathway - cell viability counter screen (AID 1346799; calls by dose curve; further: nearly all actives have a fitted effect of over 45% in size; further: potency means the concentration at half of the fitted maximal effect). The method in brief: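 Counter screen in the PR-UAS-bla HEK293T wells (2% charcoal-stripped FBS, 16 h compound exposure at 37 C) after the bla read. CellTiter-Glo added, 30 min at room temperature, luminescence read as cell viability.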

A short description of assay [5]: qHTS assay to identify small molecule antagonists of the TGF-beta/Smad signaling pathway - cell viability counter screen (AID 1346824). Further: nearly all actives have a fitted effect of over 50% in size. Further: potency means the concentration at half of the fitted maximal effect. An outline of the steps: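 Cytotoxicity counter-screen run in the same wells as the beta-lactamase Smad reporter read: CellTiter-Glo luminescence after 30 min at room temperature. HEK 293T SBE-bla cells had 5 hr compound exposure at 37 C with TGF-beta1 (0.25 ng/mL stock).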

Assay [6] is described as follows: qHTS assay to identify small molecule agonists of the TGF-beta/Smad signaling pathway (AID 1346859; active means well fitted activation curve with a large enough effect in the signal ratio in the repeat runs, not every such curve was filed as active; the % refers to the signal ratio; further: series mostly up to about 77 µM). An outline of the steps:
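SBE-bla HEK293T cells plated overnight, then compound exposure for 5 h at 37 C. Beta-lactamase reporter read with LiveBLAzer B/G FRET substrate after 2 h at room temperature, fluorescence at 405 nm excitation, 460/530 nm emission.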

Assay [7] is described as follows: Human pregnane X receptor (PXR) small molecule agonists, qHTS cell viability counter screen (AID 1346977). Further: nearly all actives have a fitted effect of over 50% in size. Further: potency means the concentration at half of the fitted maximal effect. The method in brief: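 PXR-Luc HepG2 cells (2,000/well, 5% charcoal-stripped FBS) preincubated 5 hr, then exposed to compounds 24 hr at 37 C. Viability read in the same wells by CellTiter-Fluor fluorescence, reagent added at 23 hr, 1 hr incubation.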
Assay [8] in a line: Caspase-3/7 induction in HepG2 cells by small molecules, qHTS assay (AID 1346978). Further: nearly all actives have a fitted effect of over 15% in size. Further: potency means the concentration at half of the fitted maximal effect. An outline of the steps: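 Caspase-3/7 induction was measured by Caspase-Glo 3/7 luminescence (30 min, room temperature) after a 17 hr compound exposure of wild-type HepG2 cells seeded at 2,000 per well and pre-incubated 5 hr.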
Assay [9] in a line: Caspase-3/7 induction in CHO-K1 cells by small molecules, qHTS cell viability counter screen (AID 1346979). Further: nearly all actives have a fitted effect of over 35% in size. Further: potency means the concentration at half of the fitted maximal effect. The method in brief:
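Wild-type CHO-K1 cells (1,500/well) treated with compound after 5 h plating; after 16 h at 37C, viability read as CellTiter-Fluor fluorescence following 1 h reagent incubation, in the same wells as the caspase read.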

Assay [10] in a line: Caspase-3/7 induction in HepG2 cells by small molecules, qHTS cell viability counter screen (AID 1346981). Further: nearly all actives have a fitted effect of over 30% in size. Further: potency means the concentration at half of the fitted maximal effect. The method in brief:
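HepG2, WT, 2,000 cells/well; 5 hr pre-incubation 37 C/5% CO2; compound pin-transferred from DMSO; 16 hr exposure; CellTiter-Fluor, 1 hr; fluorescence read.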

Assay [11] has as its target Nuclear receptor subfamily 1 group I member 2 (Homo sapiens) (UniProt O75469). In words: Human pregnane X receptor (PXR) small molecule agonists, qHTS assay (AID 1346982). Further: nearly all actives have a fitted effect of over 35% in size. An outline of the steps:
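Luciferase signal from ONE-Glo (30 min, room temperature) measured activation of hPXR-driven CYP3A4 reporter expression in PXR-Luc HepG2 cells treated with compounds for 24 hr at 37 C.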

Assay [12] deals with Cytochrome P450 2D6 (Homo sapiens) (UniProt P10635). In words: Cytochrome P450 Family 2 Subfamily D Member 6 (CYP2D6) small molecule antagonists: luciferase reporter qHTS assay (AID 1671196). Further: nearly all actives have a fitted effect of over 50% in size. Further: potency means the concentration at half of the fitted maximal effect. An outline of the steps: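 Read-out is luminescence from luciferin formed by CYP2D6 turnover of a proluciferin substrate, recorded as relative luminescence units. Reactions ran 1 h at room temperature after NADPH regeneration solution was added.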
Cytochrome P450 2D6 (Homo sapiens), sequence (P10635 whole entry, looked up): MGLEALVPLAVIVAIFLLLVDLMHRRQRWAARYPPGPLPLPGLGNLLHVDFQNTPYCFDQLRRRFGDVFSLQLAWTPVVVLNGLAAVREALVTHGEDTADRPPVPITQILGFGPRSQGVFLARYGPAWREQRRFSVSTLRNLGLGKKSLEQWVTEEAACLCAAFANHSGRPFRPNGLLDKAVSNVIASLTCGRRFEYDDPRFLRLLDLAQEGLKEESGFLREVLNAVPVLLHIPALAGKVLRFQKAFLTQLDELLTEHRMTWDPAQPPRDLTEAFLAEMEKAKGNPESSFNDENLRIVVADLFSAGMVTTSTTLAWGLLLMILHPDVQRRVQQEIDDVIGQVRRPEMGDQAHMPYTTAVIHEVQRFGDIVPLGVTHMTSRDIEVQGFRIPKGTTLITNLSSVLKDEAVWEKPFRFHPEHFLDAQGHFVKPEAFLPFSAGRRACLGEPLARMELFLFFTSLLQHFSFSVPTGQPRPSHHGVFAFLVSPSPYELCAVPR
On the technique in general: Reporter assays use an easily measured gene product as a stand-in for the process of interest.

In assay [13] the target is Cytochrome P450 2C19 (Homo sapiens) (UniProt P33261). In words: Cytochrome P450 Family 2 Subfamily C Member 19 (CYP2C19) small molecule antagonists: luciferase reporter qHTS assay (AID 1671197). Further: nearly all actives have a fitted effect of over 65% in size. Further: potency means the concentration at half of the fitted maximal effect. The method in brief: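 Quantitative high-throughput screen of the Tox21 library using CYP2C19 with proluciferin substrate. Reaction: NADPH regeneration, 37C, 1 h, after 10 min compound preincubation at room temperature. Readout: luminescence.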
Cytochrome P450 2C19 (Homo sapiens), sequence (P33261 whole entry, looked up): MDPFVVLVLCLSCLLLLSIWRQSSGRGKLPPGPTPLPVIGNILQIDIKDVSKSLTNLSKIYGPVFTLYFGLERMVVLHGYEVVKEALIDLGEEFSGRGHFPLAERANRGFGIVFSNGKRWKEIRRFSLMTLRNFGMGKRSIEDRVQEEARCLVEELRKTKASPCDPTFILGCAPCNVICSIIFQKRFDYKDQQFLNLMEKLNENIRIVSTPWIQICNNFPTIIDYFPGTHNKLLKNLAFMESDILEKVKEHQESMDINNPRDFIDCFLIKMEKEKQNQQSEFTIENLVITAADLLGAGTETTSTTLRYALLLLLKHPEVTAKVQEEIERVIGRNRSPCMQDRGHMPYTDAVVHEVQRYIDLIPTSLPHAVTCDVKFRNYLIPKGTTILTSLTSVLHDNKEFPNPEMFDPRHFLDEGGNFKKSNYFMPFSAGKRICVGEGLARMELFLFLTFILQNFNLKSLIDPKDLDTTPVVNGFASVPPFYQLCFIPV

For assay [14], the target named is Thyrotropin-releasing hormone receptor (Homo sapiens) (UniProt P34981). The assay is described as follows: qHTS assay to identify small molecule antagonists of the thyrotropin-releasing hormone receptor (TRHR) signaling pathway (AID 1346877; active means well fitted inhibition curve with a large enough effect in the repeat runs, not every such curve was filed as active; further: series mostly up to about 51 µM). An outline of the steps:
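Intracellular calcium fluorescence, read kinetically every second over 3 min, reports TRH-evoked signalling in HEK293 cells carrying TRHR. Test compounds were added 5 min ahead of a 1 nM TRH challenge.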

Assay [15] has the same target. The assay is described as follows: qHTS assay to identify small molecule agonists of the thyrotropin-releasing hormone receptor (TRHR) signaling pathway (AID 1346891; calls by dose curve; further: series mostly up to about 58 µM). The method in brief:
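HEK293 cells expressing TRHR plated 18 h at 37 C/5% CO2, calcium dye-loaded 2 h at 37 C, then compound added (agonist mode); kinetic calcium fluorescence read 3 min at 1 s intervals; 15 concentrations in triplicate.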

Assay [16] can be described thus: Caspase-3/7 induction in CHO-K1 cells by small molecules, qHTS assay (AID 1346980). Further: nearly all actives have a fitted effect of over 15% in size. An outline of the steps: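 Luminescent Caspase-Glo 3/7 read (30min, room temperature) quantified apoptosis induction. Cells were wild-type CHO-K1, treated with compound for 17hr at 37 C and 5% CO2.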
The target of assay [17] is Nuclear receptor subfamily 1 group I member 2 (Rattus norvegicus) (UniProt Q9R1A7). In words: Rat pregnane X receptor (rPXR) activation by small molecules, qHTS assay (AID 1346983). Further: nearly all actives have a fitted effect of over 20% in size. The note with it: rPXR luciferase reporter cells, One-Glo luminescence, 24 h; max activation: stronger effect = higher value. The method in brief: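 Luminescent readout (One-Glo luciferase, 30 min room temperature) followed 24 hr compound treatment at 37 C of rPXR cells plated 2,000 per well and preincubated 5hr; qHTS format with compounds delivered in DMSO.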
Nuclear receptor subfamily 1 group I member 2 (Rattus norvegicus), sequence (Q9R1A7 whole entry, looked up): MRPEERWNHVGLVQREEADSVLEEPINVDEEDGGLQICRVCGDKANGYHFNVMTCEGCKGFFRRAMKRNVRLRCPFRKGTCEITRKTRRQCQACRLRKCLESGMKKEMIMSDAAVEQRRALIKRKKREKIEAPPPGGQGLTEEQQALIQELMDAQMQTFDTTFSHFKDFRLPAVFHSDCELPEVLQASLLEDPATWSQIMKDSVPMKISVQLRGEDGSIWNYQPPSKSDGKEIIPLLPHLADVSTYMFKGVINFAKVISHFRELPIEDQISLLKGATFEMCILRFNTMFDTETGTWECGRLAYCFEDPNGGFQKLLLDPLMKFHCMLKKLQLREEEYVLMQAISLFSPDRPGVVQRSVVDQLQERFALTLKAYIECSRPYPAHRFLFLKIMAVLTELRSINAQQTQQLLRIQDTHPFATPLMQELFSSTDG

Assay [18] has as its target Nuclear receptor subfamily 1 group I member 2 (Homo sapiens) (UniProt O75469). In words: CYP3A4 induction through human pregnane X receptor (PXR) by small molecules, qHTS assay (AID 1346984). Further: nearly all actives have a fitted effect of over 40% in size. Further: potency means the concentration at half of the fitted maximal effect. An outline of the steps: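 Luminescence readout: luciferase signal after One-Glo (30 min, room temperature), following 3 h at 37C with 3uM final Luciferin-IPA P450 substrate. Cells were DPX-2 (HepG2, PXR/CYP3A4-luc co-transfected) dosed for 24 h.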

For assay [19] the target is unchanged. In words: Human pregnane X receptor (PXR) activation by small molecules, qHTS assay (AID 1346985). Further: nearly all actives have a fitted effect of over 40% in size. An outline of the steps: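 DPX-2 cells (HepG2 co-transfected with a PXR response element and a CYP3A4-promoter luciferase construct) were seeded at 2,000 per well, rested 5 hr at 37C, then exposed to DMSO-dissolved compounds for 24 hr. Activation was read as luciferase luminescence.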
On the % scale 0 is the no-effect control and ±100 the full control effect.

Thyrotropin-releasing hormone receptor (Homo sapiens), sequence (P34981 whole entry, looked up): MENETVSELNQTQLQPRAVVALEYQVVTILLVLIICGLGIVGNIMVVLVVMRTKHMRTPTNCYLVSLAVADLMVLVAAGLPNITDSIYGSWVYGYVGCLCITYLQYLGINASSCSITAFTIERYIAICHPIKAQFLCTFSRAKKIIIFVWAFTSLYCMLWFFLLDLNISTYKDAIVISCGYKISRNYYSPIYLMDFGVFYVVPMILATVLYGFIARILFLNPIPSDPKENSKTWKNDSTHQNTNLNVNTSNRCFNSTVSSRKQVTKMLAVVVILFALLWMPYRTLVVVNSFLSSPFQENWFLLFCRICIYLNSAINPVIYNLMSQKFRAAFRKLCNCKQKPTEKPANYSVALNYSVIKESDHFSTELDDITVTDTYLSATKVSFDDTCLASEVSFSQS
Progesterone receptor (Homo sapiens), sequence (P06401 whole entry, looked up): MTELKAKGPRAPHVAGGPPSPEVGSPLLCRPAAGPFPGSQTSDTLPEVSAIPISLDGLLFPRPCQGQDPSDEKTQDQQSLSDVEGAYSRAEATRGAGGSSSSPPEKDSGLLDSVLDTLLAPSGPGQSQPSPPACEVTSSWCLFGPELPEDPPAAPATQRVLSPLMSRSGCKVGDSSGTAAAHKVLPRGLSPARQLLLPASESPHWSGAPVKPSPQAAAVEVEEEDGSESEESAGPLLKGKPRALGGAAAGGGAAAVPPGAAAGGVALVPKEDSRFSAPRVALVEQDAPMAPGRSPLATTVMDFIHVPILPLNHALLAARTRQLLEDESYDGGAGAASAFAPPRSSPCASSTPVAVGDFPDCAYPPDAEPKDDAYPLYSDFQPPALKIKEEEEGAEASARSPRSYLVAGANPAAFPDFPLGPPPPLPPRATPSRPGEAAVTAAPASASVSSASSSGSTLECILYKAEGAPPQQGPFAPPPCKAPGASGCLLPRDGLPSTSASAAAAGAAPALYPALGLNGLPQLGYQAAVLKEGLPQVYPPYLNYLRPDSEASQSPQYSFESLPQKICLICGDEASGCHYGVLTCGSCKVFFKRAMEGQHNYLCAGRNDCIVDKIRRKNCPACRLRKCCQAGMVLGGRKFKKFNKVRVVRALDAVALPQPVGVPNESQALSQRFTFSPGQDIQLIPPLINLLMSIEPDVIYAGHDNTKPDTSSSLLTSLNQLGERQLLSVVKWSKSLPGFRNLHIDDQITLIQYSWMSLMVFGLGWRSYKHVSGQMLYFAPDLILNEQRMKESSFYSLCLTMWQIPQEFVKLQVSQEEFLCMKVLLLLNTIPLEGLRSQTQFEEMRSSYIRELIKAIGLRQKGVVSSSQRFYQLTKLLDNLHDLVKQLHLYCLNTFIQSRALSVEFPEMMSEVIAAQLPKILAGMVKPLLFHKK
Nuclear receptor subfamily 1 group I member 2 (Homo sapiens), sequence (O75469 whole entry, looked up): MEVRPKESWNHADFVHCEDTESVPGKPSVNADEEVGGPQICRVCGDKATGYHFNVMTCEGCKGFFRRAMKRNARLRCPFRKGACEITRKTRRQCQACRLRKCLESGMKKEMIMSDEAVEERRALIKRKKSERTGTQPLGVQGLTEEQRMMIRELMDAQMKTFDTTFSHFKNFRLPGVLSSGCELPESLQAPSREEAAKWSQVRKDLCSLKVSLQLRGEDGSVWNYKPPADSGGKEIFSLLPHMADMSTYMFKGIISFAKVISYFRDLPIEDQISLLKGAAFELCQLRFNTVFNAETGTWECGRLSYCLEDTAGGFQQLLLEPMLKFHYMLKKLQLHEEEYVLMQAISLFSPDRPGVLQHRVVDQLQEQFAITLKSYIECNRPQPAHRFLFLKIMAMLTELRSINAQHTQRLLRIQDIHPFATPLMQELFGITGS

Consider `CN(C)CCOC(C)(c1ccccc1)c1ccccn1` (configuration not stated), for which the Potency entry in [1], in [2], in assay [3], in assay [4], in [5] and in assay [7] was “inactive” throughout. Moreover, the Potency result in assay [8], in [9], in assay [10] and in assay [11] was “inactive” in each case. For the same compound, the compound was classed as inactive in assay [6]. In addition, the Potency was 17.9 µM (active) and 20 µM (active) and 13.8 µM (active) in assay [12]; 40 µM (active) and inactive in [13].

As for `CCCCCCCCCCCCCCCC[N+](C)(C)Cc1ccccc1`, the Potency entry in assay [1], in assay [2], in [14], in assay [15], in assay [16] and in [11] was “inactive” each time. The Potency result in assay [18] is “inactive”. Moreover, the Potency in assay [3] is 24.8 µM (active); in assay [4], 10 µM (active) and 12.4 µM (active) and 6.68 µM (active); in assay [5], 56.7 µM (active) and 49.8 µM (active); in assay [8] it was 70.8 µM (active) and inactive; in assay [9], 50.1 µM (active) and 39.3 µM (active) and 29.8 µM (active); in assay [10], 62.2 µM (active). The Potency in assay [12] is 923 nM (active) and 406 nM (active) and 389 nM (active); in assay [13], 32.7 µM (active) and 51.2 µM (active) and 27.5 µM (active). Besides, the result in assay [6] and in [19] was inactive. In assay [17], the max activation is -17.4% (inactive).

For `Cn1c(=O)c2c(ncn2C)n(C)c1=O`, the Potency entry in [1], in assay [2], in assay [3], in assay [4], in assay [5] and in assay [8] was “inactive” each time. Moreover, the outcome in assay [6] was inactive. Besides, the Potency in [7] was 39.8 µM (active) and inactive; in assay [9], 61.9 µM (active) and inactive; in assay [10], 61.9 µM (active) and inactive.

Take `Cc1cc(C)nc(NS(=O)(=O)c2ccc(N)cc2)n1`: the Potency entry in [1], in assay [2], in assay [3], in assay [4], in [5] and in assay [14] was “inactive” in each case. The Potency entry in assay [15], in assay [7], in assay [8], in assay [9], in assay [16] and in assay [10] was “inactive” in each case. The Potency result in assay [11] and in [12] was “inactive” each time. Moreover, the compound was classed as inactive in [6]. Besides, the Potency in assay [13] is 80.6 µM (active) and inactive.

As for `Nc1c(N=Nc2ccc(-c3ccc(N=Nc4cc(S(=O)(=O)O)c5ccccc5c4N)cc3)cc2)cc(S(=O)(=O)O)c2ccccc12`, the Potency result in [1], in [2], in assay [3], in [4], in assay [5] and in assay [8] was “inactive” in each case. Besides, the Potency result in assay [16] and in assay [11] was “inactive” each time. The call in assay [6] and in assay [19] was inactive. Also, the Potency in [7] is 8.63 µM (active); in assay [9], 12.2 µM (active); in assay [10], 17.2 µM (active); in assay [18], 22.4 µM (active); in [12], 35.6 µM (active); in assay [13], 71 µM (active). In addition, the max activation in [17] was -6.72% (inactive).

Turning to `NC(=O)c1cccnc1`, the Potency result in assay [1], in assay [2], in assay [3], in [4], in assay [5] and in assay [7] was “inactive” each time. The Potency entry in assay [9], in assay [16], in assay [10], in [11], in assay [18] and in assay [12] was “inactive” in each case. Further, the compound was classed as inactive in assay [6] and in assay [19]. Also, in assay [17], the max activation was -0.433% (inactive). In addition, the Potency in assay [13] was 49.3 µM (active) and inactive.

For `O=S1(=O)OC(c2ccc(O)cc2)(c2ccc(O)cc2)c2ccccc21`, the Potency result in assay [1], in assay [2], in [3], in assay [4], in assay [5] and in [14] was “inactive” in each case. The Potency result in [15], in [11], in [18] and in [12] was “inactive” in each case. In addition, the compound was classed as inactive in assay [6] and in assay [19]. In addition, the Potency in assay [7] was 24.3 µM (active) and 30.6 µM (active) and 9.44 µM (active); in [9], 30.6 µM (active) and 13.3 µM (active); in [10] it was 34.4 µM (active) and 48.6 µM (active) and 15 µM (active); in assay [13] it was “inactive and 50.2 µM (active)”. Moreover, the max activation in assay [17] was 1.08% (inactive).
